This passage reports INHIBITION results from ChEMBL document CHEMBL4513216, “Probing the Open Global Health Chemical Diversity Library for Multistage-Active Starting Points for Next-Generation Antimalarials” (ACS Infect Dis, 2020).

About 8,600 (12%) of roughly 69,000 compounds showed an effect of 50% or more. Many of the other results were omitted from the sample, so strong results are more common in it than they were.

In the experiment the test system is Plasmodium berghei. The experiment can be described thus: Screen against P. berghei liver stage (PbLuc), transformed with Luciferase, at 10uM. The format is functional, HepG2. To be noted: tested at 10 uM.
In the case of `Cc1ncsc1CN1CC[C@](C)(O)[C@@H](Oc2cccc(F)c2)C1`, the INHIBITION is reported as 33.7%.
The figure for `Cc1ccccc1C1(C(=O)NCCN(C)C)CCOCC1` is 18.9665%; for `CC(C)c1ccc(CN2CCCC3(CC2)CN(C)C(=O)O3)cc1` (stereo not drawn) it is -58.7%.
Under `O=C(NCCC1CN(Cc2c[nH]cn2)CCO1)Nc1ccccc1` (stereo not drawn) stands 1.79%; under `O=C(c1ccncc1)N1CCN(c2ccc(F)cc2Cl)CC1`, 23.8%.
The figure for `Cc1ccc(C(=O)N2C[C@@H](OCc3cccnc3)[C@H]3OCCC[C@@H]32)o1` is 35.4%; for `CC(C)c1noc(C(C)N2CCN(c3ccc(C#N)cn3)CC2)n1` (stereo not drawn) it is 45.9%.
In the case of `O=C(O)c1cc(-c2cncnc2)cc(S(=O)(=O)N2CCCCCC2)c1`, the INHIBITION is given as -8%.
The figure for `O=C(C1CC=CC1)N1CCCn2nnc(CNc3ncccn3)c2C1` is 29.5%.
On to `COc1cccc(CN(C)C(=O)CN2CCN(c3nccn3C)CC2)c1`, for which the INHIBITION is -20.6%.
The figure for `Cc1nc(CN2CCc3ccc(S(N)(=O)=O)cc32)oc1C` is -24%; for `CCN1C(=O)CCC12CCN(C(=O)c1ccco1)CC2` it is 27.2%.
For `CCc1cc(N[C@@H](CO)C(N)=O)n2nc(C)c(C)c2n1`, the INHIBITION was found to be 54.4%.
In the case of `CN1CCN(CC2(O)CCCN(S(=O)(=O)c3cn[nH]c3)CC2)CC1` (stereo not drawn), the INHIBITION turned out to be 29.6%.
Under `COc1ccccc1N1CCN(C(=O)CSCC2CC2)C(C)C1` (stereo not drawn) stands 51.2%.
As for `CCOC(=O)N1CCN(C(=O)c2snnc2-c2ccccc2)CC1`, the INHIBITION is listed as -7.27%.
For `Cc1nc(CN(C)S(=O)(=O)c2ccc(F)cc2Br)no1`, the INHIBITION is listed as 18.9%.
For the molecule `CC(=O)N(Cc1ccsc1)c1ccccc1`, the INHIBITION was 24.2%.
The figure for `CC(=O)NC[C@]1(O)CCN(C(=O)c2ccc(C)c(F)c2)C[C@H]1O` is -7.79%; for `CCSCCNC(=O)c1ccc(S(=O)(=O)N2C[C@H]3C[C@@H]2CN3)cc1` it is 9.91%.
Under `COc1ccc(CC(=O)NCC(O)c2sccc2C)cc1OC` (stereo not drawn) stands 53.8%; under `CC(NC1(CNC(=O)CC2CCCC2)CCOCC1)c1ccccc1` (stereo not drawn), 82.1%.
In the case of `O=C(CN1C(=O)CCC1=O)N1CCOC2(CCOCC2)C1`, the INHIBITION came out at 32.4%.
For the molecule `CN(C)C[C@H]1OC[C@@H]2CCN(S(=O)(=O)c3ccccc3)C[C@@H]21`, the INHIBITION is 26.7%.
For the molecule `CCc1ccc(C(=O)N2CCC(c3nncn3CC)CC2)cc1`, the INHIBITION is on record as -3.16%.
The figure for `O=C(Nc1cccc(CNCc2csc(Br)c2)c1)C1CC1` is 70.7%; for `CC(NC(=O)N(C)Cc1ccncc1)c1nncn1C` (stereo not drawn) it is 13.7%.
Under `C1=C(CNC2CCc3ncnn3C2)COc2ccccc21` (stereo not drawn) stands 61.6%.
With `Cc1nn(C)cc1C1=NS(=O)(=O)N(C)C(C(=O)Nc2ccc(Cl)cc2)=C1`, the INHIBITION is on record as 77.7%.
As for `CC(=O)N1CCN(C(=O)CCCc2nnc(-c3ccccc3)o2)CC1`, the INHIBITION is on record as 28.8%.
The figure for `Cc1cc(C)c(CNC(=O)NCC2Cc3ccccc32)c(=O)[nH]1` (stereo not drawn) is 0.342%; for `CC(C)CC(=O)N1CCC(c2nnc3n2CCCCC3)CC1` it is -16.5%; for `Cc1csc(C(=O)N2CC[C@H](Oc3cccnc3C)[C@@H](O)CC2)c1` it is 57.5%.
The figure for `Cc1cc2nc(CN(C)c3ccccc3)cc(=O)n2o1` is 12.9%; for `Cc1ccc(C(=O)NC2CCN(C)CC2)cc1N(C)S(C)(=O)=O` it is 34.2%.
Under `COCCN(C)C[C@@H]1CN(C(=O)c2ccc(C)c(Cl)c2)C[C@@H]1CO` stands 13.1%.
For `CCOC1COC2(CCN(CC3CC3)CC2)C1` (stereo not drawn), the INHIBITION is given as 26.7%.
The figure for `CC1c2ncc(CN3CCN(C)CC3)n2CCN1Cc1cnn(C)c1` (stereo not drawn) is 33.2%; for `CN1C[C@H]2CNC[C@@]2(C(=O)NC2CCN(c3ncccc3C#N)CC2)C1` it is 36.6%.
Under `CS(=O)(=O)NC1CC2(CCN(CC3CC3)CC2)Oc2ccccc21` (stereo not drawn) stands 19.4%; under `CN(C)[C@@H]1CO[C@H](CNC(=O)Nc2ccccc2)[C@H]1O`, 11.6%; under `O=C([C@@H]1COC[C@H]2CN(C3CCOCC3)C[C@H]21)N1CCCCO1`, -3.1%.
`c1cnc(-c2cnc(N3CCSCC3)nc2C2CC2)cn1`: the INHIBITION worked out at 64.3%.
In the case of `COc1cc(C)sc1C(=O)NCCC(=O)N(C)Cc1ccccc1`, the INHIBITION is 66.3%.
For `Cc1ncsc1CN1C[C@@H]2CCCO[C@@H]2[C@H](Nc2ccccn2)C1`, the INHIBITION was 34.2%.
The figure for `Cc1cccnc1C(Nc1nccc(C2CCCC2)n1)C1CC1` (stereo not drawn) is 0.164%.
As to `O[C@@H]1CN(c2nc3ccccc3s2)CC[C@H]1c1ccc2c(c1)OCO2`, the INHIBITION is reported as 68.1%.
Consider `CCc1nc(CN(C(C)=O)C2CCN(Cc3csc(C)n3)C2)no1` (stereo not drawn), for which the INHIBITION is -13.5%.
Regarding `Cc1cccc(CN2CCO[C@@H]3CC(COc4ccccn4)C[C@H]32)n1` (stereo partly drawn), the INHIBITION is recorded as 35.5%.
Turning to `Nc1cc(-c2nccnc2N2CCCC2)c2cc[nH]c2n1`, the INHIBITION was found to be 58.3%.
For the molecule `Cc1sc(Br)cc1S(=O)(=O)NCCN`, the INHIBITION is recorded as 45%.
`CCn1cnnc1CNC(=O)c1ccc(Br)cc1F`: the INHIBITION was 56.5%.
On to `O=S(=O)(C1CC1)N1CCO[C@H]2[C@@H](Oc3ncccc3F)CC[C@@H]21`, for which the INHIBITION was determined as -30%.
For `O=C(CN1CCCC1COc1ccccc1)NCc1ccccn1` (stereo not drawn), the INHIBITION is 38.2%.
On to `CCOCC(=O)NCCC(O)c1ccoc1` (stereo not drawn), for which the INHIBITION is given as 31.3%.
As for `c1cncc(C2COC3(CCN(CC4CC4)CC3)C2)c1` (stereo not drawn), the INHIBITION was found to be -18.2%.
The figure for `CC1CCC(NC(=O)CNC2(c3cccc(Br)c3)CCOCC2)CC1` (stereo not drawn) is -7.46%; for `CC(C)c1n[nH]c(C2CN(C(=O)c3cc(Cl)c[nH]3)CCO2)n1` (stereo not drawn) it is -17.4%; for `CC(C)C(c1cccnc1)N(C)C(=O)Cc1c(F)cccc1F` (stereo not drawn) it is 41.8%.
For `CC(C)COCc1cncc2c1CCN(C(=O)c1cscn1)C2`, the INHIBITION stood at 18.6%.
For `COCCNc1nc(N2CCOCC2)nc2nccnc12`, the INHIBITION was -2.93%.
The figure for `Cn1cc(CN2CCOC(Cc3cccc(F)c3)C2)cn1` (stereo not drawn) is 36.8%; for `Cc1ccc(S(N)(=O)=O)cc1C(=O)NC1CCN(C2CC2)CC1` it is -10.9%.
